Only some compounds are listed: those with a hit (about 3.7% of all), similar ones and a draw of the others.
HTT prom inh: inhibitors of huntingtin promoter activity. actives 0.93% (n = 48,000). Potency, µM (top dose mostly 57.5 µM), for inactives: at the top dose activity change, negative = inhibition, actives largely listed as inhibitors. AID 1508623. HEK293 HTT promoter firefly luciferase reporter, 24 h; also: potency is read from the fitted curve at half-maximal effect; nearly all actives have a fitted effect of over 50% in size
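Firefly luciferase signal from promoter-reporter HEK293 cells was scaled between vehicle (0%) and zero RLU (-100%). Compounds were tested at final concentrations of up to 57.5 uM over 24 h at 37 degrees C. PTC124 at 50 uM final served as control inhibitor.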
HTT-AS act: activators of huntingtin-antisense promoter activity; HEK293 HTT-AS promoter firefly luciferase reporter, 24 h; response scale: percent change from vehicle, -100% = no light; Potency, µM (series often up to 57.5 µM), for inactives: at the top dose activity change, positive = activation, hits mostly activators; actives 0.24% (n = 48,000); AID 1508624; also: potency is read from the fitted curve at half-maximal effect; nearly all actives have a fitted effect of over 55% in size
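Firefly luciferase signal from promoter-reporter HEK293 cells was scaled between vehicle (0%) and zero RLU (-100%). Compounds were tested at final concentrations of up to 57.5 uM over 24 h at 37 degrees C. PTC124 at 50 uM final served as control inhibitor.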
DRV1 agonist: agonists of human resolvin D1 receptor DRV1 (GPR32); activation, % at 76.9 µM; CHO-K1 GPR32 beta-arrestin PathHunter luminescence, 90 min; zero percent set by DMSO-only wells; actives 2.5% (n = 48,000); O75388;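 active = activation of at least 60% and not above a set upper limit, about 1 call in 100 departs from these limits; inconclusive = activation of 40% to 60%, or above that upper limit; inactive = activation under 40%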; also: 0% is about no effect
Target sequence (O75388 whole entry, looked up): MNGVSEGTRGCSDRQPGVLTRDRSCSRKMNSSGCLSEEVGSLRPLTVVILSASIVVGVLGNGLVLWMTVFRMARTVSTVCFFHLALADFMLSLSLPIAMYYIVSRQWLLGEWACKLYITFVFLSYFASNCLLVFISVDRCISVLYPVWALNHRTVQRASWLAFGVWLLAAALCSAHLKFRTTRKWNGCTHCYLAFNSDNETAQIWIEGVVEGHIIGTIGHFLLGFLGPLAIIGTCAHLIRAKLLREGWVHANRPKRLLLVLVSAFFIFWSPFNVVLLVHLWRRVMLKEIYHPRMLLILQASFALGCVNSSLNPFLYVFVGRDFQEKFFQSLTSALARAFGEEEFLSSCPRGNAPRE
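PathHunter beta-arrestin recruitment in CHO-K1 cells stably expressing ProLink-tagged GPR32. Cells were exposed to compound for 90 min at 37 C, then chemiluminescence was read after 1 h detection at ambient temperature; DMSO served as basal control.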
* marks the source's active call; other numbers are inactive results; ? = inconclusive; / = no result given; ! = repeats disagree; [ ] = dose if it differs, or a comment. Unless noted, calls follow the shape of the dose curve; as a rule, active = well fitted curve in the direction sought with a large enough effect; inconclusive = small, poorly fitted or top-dose-only effect, or another doubt; inactive = no such curve, though single readings can be large; an effect the other way counts as inactive or inconclusive.

SMILES	HTT prom inh	HTT-AS act	DRV1 agonist
Cc1ccc(NCc2cccn2-c2nnc(N3CCC(C(=O)NCc4ccc(F)cc4)CC3)s2)cc1	?	-42%	-22
CCc1ccccc1NC(=O)Cn1cc2c(n1)CCC(C)C2 (stereo unspecified)	-16%	-8%	-14
Cc1ccc(N2C(=O)c3oc4cc(C)c(C)cc4c(=O)c3C2c2cccc(O)c2)nc1 (stereo unspecified)	-16%	-11%	5
CCCCN(CC)C(=O)CSc1nc2n[nH]c(C)c2c(=N)n1-c1cccc(Cl)c1	?	-47%	-17
COC(=O)C1=C(C)NC(C)=C(C(=O)OCCCN2CCC(c3ccccc3)(c3ccccc3)CC2)C1c1cccc([N+](=O)[O-])c1 (stereo unspecified)	?	-32%	105*
CCOC(=O)C1=C(C)NC(C)=C(C(=O)OC)C1c1cccc(Cl)c1Cl (stereo unspecified)	-10%	-18%	110*!
Cc1ccccc1NC(=O)c1c(NC(=O)c2ccncc2)sc2c1CCC(C(C)(C)C)C2 (stereo unspecified)	-21%	11%[11.5 µM]	72*
CC(C)Oc1ccc(C(=O)N[C@H](CNC(=O)CN(C)C)Cc2ccc(-c3cn4cccc([C@H](C)O)c4n3)cc2)cc1Cl	-19%	-32%	/
COc1cc(OC)cc(C(=O)NCCc2csc(-c3ccc(C(F)(F)F)cc3)n2)c1	?	-31%	-14
CCOc1ccccc1C1CC(=O)NC(C)=C1C(=O)OCc1ccc(C)cc1 (stereo unspecified)	?	-33%	60*
Cc1ccc(NC(=O)c2sc3nc(-c4ccc(F)cc4)ccc3c2N)cc1F	0%	4%	86*
Cn1c(C(=O)NCCc2ccccc2)cc2c(=O)n3ccccc3nc21	54%	?	-8
CC1=C(C(=O)Nc2ccc(C)cc2)C(c2ccc(Cl)cc2)n2nnnc2N1 (stereo unspecified)	-6%	-9%	-3
CCC(=O)N1CCc2cc(Br)cc(S(=O)(=O)CCC(=O)N3CCN(c4cccc(C)c4)C(C)C3)c21 (stereo unspecified)	-13%	1%	-13
Cc1ccc(N2CCN(C(=O)C3CCN(c4ncnc5c4nc4n5CCCCC4)CC3)CC2)c(C)c1	?	-15%	-3
Cc1ccc(CCNC(=O)c2cc3c(s2)-c2ccccc2OC3)cc1	?	-34%	9
CC(=O)c1cccc(NC(=O)Cn2c(=O)oc3cc(S(=O)(=O)NCc4ccccc4)ccc32)c1	-24%	-15%	-3
CCc1cccc(-n2c(=O)c3cccnc3n2CC(=O)NCc2ccc(C)cc2)c1	-7%	-7%	-2
CCC1=C(c2ccc(C)cc2)S(=O)(=O)N=C1N1CCC(C(=O)NCc2ccc(C)cc2)CC1	?	-38%	-20
COc1ccc(-c2nc(CSCC(=O)N3CCN(c4ccc(F)cc4)CC3)c(C)o2)cc1	13µM*	-51%	-7
CCc1ccc(NC(=O)C2CCN(c3ccc(Sc4ccc(C)cc4)nn3)CC2)cc1	-3%	-4%	19
Cc1cccc(N2CCN(C(=O)C3CCN(S(=O)(=O)c4c(C)noc4C)CC3)CC2)c1C	14µM*	-38%	1
CCOc1ccc(CCNC(=O)c2ccc(-c3nc(COc4ccc(C)cc4)c(C)o3)cc2)cc1	-24%	-17%	-3
Cc1ccc(C(=O)N(CCCN)[C@@H](c2nc3cc(Cl)ccc3c(=O)n2Cc2ccccc2)C(C)C)cc1	-17%	-29%	/
COc1cc(C2c3c(-c4c(C)cc(C)cc4O)n[nH]c3C(=O)N2Cc2ccco2)cc(OC)c1OC (stereo unspecified)	-33%	-33%	65*
SMILES	HTT prom inh	HTT-AS act	DRV1 agonist
Cc1ccc(C)c(N2CCN(C(=O)C3CCN(C(=O)c4cc5sccc5n4C)CC3)CC2)c1	?	-43%	15
Cn1nnnc1SCCCNCc1cccc(OCc2ccccc2Cl)c1	-14%	-11%	-2
Cc1ccc(NC(=O)c2cccc(N3CCCS3(=O)=O)c2)cc1	10%	?	-21
COc1ccc(OCC(=O)Nc2ccc(-c3nc4cc(Cl)ccc4o3)cc2)cc1	105%	?	3
Cc1noc2ncnc(N3CCN(c4ccccc4F)CC3)c12	?	-26%	21
COc1ccccc1C1CC(=O)NC(C)=C1C(=O)OC1CCCCCC1 (stereo unspecified)	?	-21%	5
Cc1cccc(NC(=O)Cn2c(=O)oc3cc(S(=O)(=O)N4CCCCCC4)ccc32)c1	10µM*	-50%	38
CCCCCn1c(=N)n(CC(O)COc2cccc(C)c2)c2ccccc21 (stereo unspecified)	?	-33%	90*
CC(C)(C)OC(=O)CN(Cc1ccc(Cl)cc1)Cc1ccc([N+](=O)[O-])s1	-6%	-14%	/
O=C(NCCc1csc(-c2ccc(F)cc2)n1)c1ccco1	-12%	-4%	109*
Cc1cn(-c2cc(NC(=O)c3ccc(C)c(Nc4nccc(-c5cccnc5)n4)c3)cc(C(F)(F)F)c2)cn1	4%	-8%	/
CCOC(=O)c1c(NC(=O)c2ccc(S(=O)(=O)N3CCC(C)CC3)cc2)sc2c1CCN(CC)C2	?	-26%	-5
COc1ccc(C(=O)NCC(c2ccc3c(c2)OCO3)N2CCN(c3ccc(F)cc3)CC2)cc1 (stereo unspecified)	?	-36%	-28
Cc1ccc(N2CCN(Cc3nnc(-c4ccccc4F)o3)CC2)c(C)c1	-19%	-19%	-7
CCCc1nn2c(=O)cc(COC(=O)c3cccc(NC(=O)CCc4ccccc4)c3)nc2s1	1%	8%	-6
CC(=O)c1[nH]c(C)c(C(=O)NCCc2ccc(C)cc2)c1C	-2%	-13%	-7
Cc1ccc(C(C)C)c(O)c1	12%	1%	0
Cc1cc(C)c(S(=O)(=O)Nc2ccc3oc4c(c3c2)C(=O)CC(C)(C)C4)cc1C	?	0%[11.5 µM]	-6
Oc1cc(-c2nc(-c3ccccc3)[nH]c2-c2ccncc2)ccc1Cl	?	-25%	/
Clc1ccc(N2CCN(c3ncnc4c3nc3n4CCCC3)CC2)cc1	1.4µM*	-90%	14
CCOc1ccccc1CN1CCc2nc(N3CCN(c4ccccc4F)CC3)ncc2C1	14µM*	-51%	-60
O=C(CSc1nnc(-c2ccc([N+](=O)[O-])cc2)o1)Nc1ccccc1	67%	1.8µM*	-43
CC(=O)Nc1nc2n(n1)C(c1ccc(F)cc1)C=C(c1ccc(Cl)cc1)N2 (stereo unspecified)	-17%	-18%	-37
O=C(Cn1c(SCC(=O)Nc2ccc(F)cc2)nc2ccccc21)NCc1ccc(F)cc1	-30%	-7%	?
CC(C)=CC[C@@H](O)C1=CC(=O)c2c(O)ccc(O)c2C1=O	?	-68%	/
CCOC(=O)N1CCc2c(sc(NCc3sccc3C)c2C(=O)Nc2ccc(OC)cc2OC)C1	?	-86%	117*

From PubChem
